{"source": "paper PMC7819943", "about": "“Rice protein-binding microarrays: a tool to detect cis-acting elements near promoter regions in rice”", "note": "The full ranking holds about 68,000 sequences; the median of “fluorescence intensity (a.u.)” is about 9,100, and the highest 2% start at about 16,000. The entries come from a sample that favours the highest values as a whole."}
{"target": "OsWRKY34 (Oryza sativa, UniProt Q0JBA9 1-250)", "sequence (Q0JBA9 entry or part of it)": "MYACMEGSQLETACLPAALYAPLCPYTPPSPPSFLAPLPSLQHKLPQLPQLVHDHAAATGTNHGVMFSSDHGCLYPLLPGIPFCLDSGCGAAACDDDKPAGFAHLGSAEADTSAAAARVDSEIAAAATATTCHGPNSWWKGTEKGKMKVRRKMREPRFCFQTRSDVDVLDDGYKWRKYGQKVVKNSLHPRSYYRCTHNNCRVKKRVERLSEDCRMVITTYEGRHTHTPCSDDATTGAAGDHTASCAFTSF", "assay": "protein-binding microarray (RPBM); PBS, 2% BSA, 51.3 ng/ul salmon testes DNA, 50 uM zinc acetate, 200 nM TF, 25 C, 1 h; high values mean tight binding", "settings": "protein: recombinant; tags: N-terminal polyhistidine and DsRed monomer fusion (pET32a); label: CyDye5-dUTP incorporated in the synthesized complementary strand; 3' TTTTT single-stranded linker to array surface; dsDNA, one strand shown", "outline": "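Per-feature fluorescence intensity (arbitrary units), read on an Axon 4000B scanner, is the binding signal. Transcription factors carrying an N-terminal polyhistidine tag and DsRed fusion were expressed in E. coli BL21-CodonPlus and purified on Ni–NTA. A custom Agilent array, made double-stranded by primer extension with Cy5-dUTP and blocked with 2% BSA, was incubated with 200 nM protein in PBS, 2% BSA, salmon testes DNA and 50 µM zinc acetate at 25 °C for 1 h and then washed.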"}
{"sequence": "TAGTGTTGGTTTGATTTTTATATCACTAGAGATGAACTAACGGAGTCACCTAGTGCAG", "binding signal": "8560 fluorescence intensity (a.u.)"}
{"sequence": "TCTGTGTTGGCGAGAGTTGGTGTCTGGAATTGGGCTTGGTCGGAGTCACCTAGTGCAG", "binding signal": "9200 fluorescence intensity (a.u.)"}
{"sequence": "GTGGGTGGTGGTTTTTTTTTCCTTTTTCCTGGTTACGACCCGGAGTCACCTAGTGCAG", "binding signal": "23700 fluorescence intensity (a.u.)"}
{"sequence": "CGCTTTCCTCTGTTTCTCCGCCGCGCTCGTTCGTCGTCTCCGGAGTCACCTAGTGCAG", "binding signal": "21400 fluorescence intensity (a.u.)"}
{"sequence": "GCAAGATCTCCATGATGCGACAGCTCTACCGTTACAATTACGGAGTCACCTAGTGCAG", "binding signal": "8100 fluorescence intensity (a.u.)"}
{"sequence": "ATTTCTAAATATTTGACGTCGTTGACTTTTTTAAACATGTCGGAGTCACCTAGTGCAG", "binding signal": "26800 fluorescence intensity (a.u.)"}
{"sequence": "GGTGCTCCGCCTCCCGGGGCAGGGTTTCAAGAGGGTGGGTCGGAGTCACCTAGTGCAG", "binding signal": "10700 fluorescence intensity (a.u.)"}
{"sequence": "TCGCTTTTTACTTTTTATTTTTTTACACATCCGACTCAAACGGAGTCACCTAGTGCAG", "binding signal": "8260 fluorescence intensity (a.u.)"}
{"sequence": "TGGGGTCATGTTTGTACTTTGGCAACTGGTCGACTTCATACGGAGTCACCTAGTGCAG", "binding signal": "18400 fluorescence intensity (a.u.)"}
{"sequence": "CCTCCTAGTTCCCTCGGCATGCAGACGATCTGCCAGTTTACGGAGTCACCTAGTGCAG", "binding signal": "11700 fluorescence intensity (a.u.)"}
{"sequence": "TTTTTATACTGTTGGTACATATTCAAATTTGTCAAACATTCGGAGTCACCTAGTGCAG", "binding signal": "8960 fluorescence intensity (a.u.)"}
{"sequence": "CCGTTCGCCACGTCCATCCGTTTTCTGTGCCATAGGCAGGCGGAGTCACCTAGTGCAG", "binding signal": "9340 fluorescence intensity (a.u.)"}
{"sequence": "GAAAAAAATGTAAAAACTGTTGACTTTTAGTCAACGCCATCGGAGTCACCTAGTGCAG", "binding signal": "16400 fluorescence intensity (a.u.)"}
{"sequence": "TTCGTGCACGCGGTCCATGCACCAGCCACCATTCCCTTCGCGGAGTCACCTAGTGCAG", "binding signal": "8350 fluorescence intensity (a.u.)"}
{"sequence": "GGGTCGGTTTCTCTCTTGCTGTCTTCTCGATCGATCGATGCGGAGTCACCTAGTGCAG", "binding signal": "20200 fluorescence intensity (a.u.)"}
{"sequence": "GCCTCTGCCCATCGCATCGATCCCCGCCGTCCCTCCACCCCGGAGTCACCTAGTGCAG", "binding signal": "11000 fluorescence intensity (a.u.)"}
{"sequence": "AACGGTCAAACATGTGCTAAAAAGTCAACGGTGTCAAATACGGAGTCACCTAGTGCAG", "binding signal": "18600 fluorescence intensity (a.u.)"}
{"sequence": "TCCTCCTCGCCGCCCGGCGAATCCCGCGCCTCCTCGCTTCCGGAGTCACCTAGTGCAG", "binding signal": "9070 fluorescence intensity (a.u.)"}
{"sequence": "GAGTTCGGCCTTTCCGGTTTCCGGTTGTGTTGTGAGGAGTCGGAGTCACCTAGTGCAG", "binding signal": "10600 fluorescence intensity (a.u.)"}
{"sequence": "ACTGTTCATTGTTGATGGCCTTTTCCAAAAACTAGAAAAGCGGAGTCACCTAGTGCAG", "binding signal": "8460 fluorescence intensity (a.u.)"}
{"sequence": "TTCTTCCCAGCCAGTGTTCCTAGTATCCATTCTCTCTCAACGGAGTCACCTAGTGCAG", "binding signal": "9850 fluorescence intensity (a.u.)"}
{"sequence": "ACTTCTACCTTTCGTTTTTCCACGCGCATATGCTTTTTGACGGAGTCACCTAGTGCAG", "binding signal": "20300 fluorescence intensity (a.u.)"}
{"sequence": "CTTTGTTGTTTTCTTCTGTTAGTGTCTGTATTATTCATTACGGAGTCACCTAGTGCAG", "binding signal": "9880 fluorescence intensity (a.u.)"}
{"sequence": "TCCTCCTGTCTCTGCCTCTGCTCGGCTAGTCTAGTGTACTCGGAGTCACCTAGTGCAG", "binding signal": "8810 fluorescence intensity (a.u.)"}
{"sequence": "GGTTTGTTTGTCAACCTCGGGGTGGTTGGGTACTTGGGTTCGGAGTCACCTAGTGCAG", "binding signal": "11000 fluorescence intensity (a.u.)"}
{"sequence": "GCTCAGCCGCCGTCGCCAGTCCAACCTCCGCCACCGCGGCCGGAGTCACCTAGTGCAG", "binding signal": "8640 fluorescence intensity (a.u.)"}
{"sequence": "GATGTGTTGGCTGTCTTTGTTTTTTTTTTCCTGGTTTACCCGGAGTCACCTAGTGCAG", "binding signal": "14000 fluorescence intensity (a.u.)"}
{"sequence": "AACTGAATTGTTGGTTTTTTCGGTTTTCGGTTGTCAGTTCCGGAGTCACCTAGTGCAG", "binding signal": "11900 fluorescence intensity (a.u.)"}
{"sequence": "TCTCCTCTTCTTTTTCTTCCTTCCTTTTACTCGCTCGCTCCGGAGTCACCTAGTGCAG", "binding signal": "9930 fluorescence intensity (a.u.)"}
{"sequence": "AAACTGCCAGCTTTCTGCATCTCTCCGCCCTCATGATGCGCGGAGTCACCTAGTGCAG", "binding signal": "9490 fluorescence intensity (a.u.)"}
{"sequence": "TAGATGATGCTGTTAACTTTTTCTCACATGTTTGACCATTCGGAGTCACCTAGTGCAG", "binding signal": "12700 fluorescence intensity (a.u.)"}
{"sequence": "TTGGTCAAAGTCAAACTGCTTTAAGTTTGACCAAGTTTGTCGGAGTCACCTAGTGCAG", "binding signal": "21500 fluorescence intensity (a.u.)"}
{"sequence": "TGAACTCCTAATACTGTCCTACCACTTCTACATGTCTTCTCGGAGTCACCTAGTGCAG", "binding signal": "11300 fluorescence intensity (a.u.)"}
{"sequence": "GGCTGGTTTGGTTTGTGGCTAAAATTGGCCTTACCAATTTCGGAGTCACCTAGTGCAG", "binding signal": "10500 fluorescence intensity (a.u.)"}
{"sequence": "GATGAGTCCTCACCTGAGTTTCTTCCGTCCATGGCGGCCGCGGAGTCACCTAGTGCAG", "binding signal": "10500 fluorescence intensity (a.u.)"}
{"sequence": "AAGGATATAAGGGTGGTTGAGGGGTAGAATAGGAAGAAATCGGAGTCACCTAGTGCAG", "binding signal": "9360 fluorescence intensity (a.u.)"}
{"sequence": "CCACCACGGACTCCGCCGCCGCTCCCGCCACCGCCACATCCGGAGTCACCTAGTGCAG", "binding signal": "10600 fluorescence intensity (a.u.)"}
{"sequence": "CCATCTCCTTCAGCCTTCGCTTCATCTGGTCGAGCTCCTGCGGAGTCACCTAGTGCAG", "binding signal": "9080 fluorescence intensity (a.u.)"}
{"sequence": "AATAAGACGAAAAGTCAAACGTTTGTCAAAAAGTCAACGGCGGAGTCACCTAGTGCAG", "binding signal": "8290 fluorescence intensity (a.u.)"}
{"sequence": "CACCATCCATGCATATGCATCTTGTAGTTATTGCTTGCTCCGGAGTCACCTAGTGCAG", "binding signal": "9580 fluorescence intensity (a.u.)"}
{"sequence": "AAATTTGTTATTTTTGTTTCGAATTATATAATTCGAATTTCGGAGTCACCTAGTGCAG", "binding signal": "9450 fluorescence intensity (a.u.)"}
{"sequence": "ACTAAACTCTGCCTTCATCATATTCCCAGCTGGTAACTCTCGGAGTCACCTAGTGCAG", "binding signal": "10300 fluorescence intensity (a.u.)"}
